Bioassay records from PubChem BioAssay.
The list is not random: actives were taken first. Their share in the collection is about 2.4%.
D2 antagonist – D2 dopamine receptor (human) antagonism; P14416; HEK293 TREx D2 cells, calcium flux, dopamine EC80; inhibition, % at 10 µM; actives 2% (n = 340,000); AID 485344; in the data active = inhibition above about 30%; inactive = below that, where a call was filed
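Cells plated overnight at 30 C with tetracycline; no-wash calcium dye, 30–90 min RT; 10 s baseline; compound pinned; 180 s read; EC80 dopamine added; another 180 s read.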
D2 PAM-1 – potentiates the human D2 dopamine receptor allosterically; P14416; AID 624464; actives 0.23% (n = 360,000); DiscoveRx D2 beta-arrestin cells, luminescence, 90 min; 100% = 57 uM dopamine signal; potentiation, % (test concentration not listed); in the data active = potentiation above about 50%; inconclusive = mostly about 30% to 49%
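D2 cells co-treated with compound plus 50 nM dopamine (EC20) for 90 min at 37 deg C to detect potentiation. Beta-arrestin recruitment was read as enzyme-fragment luminescence after 1 h at ambient temperature. Full response was set by 57 uM dopamine.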
D2 ag-1 – activates the human D2 dopamine receptor; HEK293 T-REx D2 cells, calcium flux agonist mode; actives 0.53% (n = 340,000); AID 485358; activation, % at 2 µM; P14416;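 active = activation over 3 SD above normal in the single-dose calcium agonist read, cut at about 30% in these data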
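Tetracycline-induced HEK293 Trex cells with D2 receptor force-coupled to calcium signaling, plated overnight at 30 C and loaded with no-wash calcium dye. Calcium flux read kinetically for 180 s after compound addition; responses flag agonists.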
D2 PAM-2 – positive allosteric modulators of human D2 dopamine receptor | P14416 | HEK293 T-REx D2, calcium flux, EC20 dopamine potentiation | potentiation, % at 10 µM | actives 0.34% (n = 340,000) | AID 485347;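 active = potentiation over 3 SD above the plate norm, cut at about 30% in these data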
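Potentiation of an EC20 dopamine calcium response measured kinetically over 180 s, after a preceding 180 s compound-only read flagging agonists. Cells: inducible Hek293 Trex D2 line, 4000/well, cultured overnight at 30 C before dye loading.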
D2 ag-2 – agonists of human D2 dopamine receptor (beta-arrestin); P14416; DiscoveRx PathHunter D2 beta-arrestin, luminescence, 90 min; 100% = 57 uM dopamine signal; activation, % (test concentration not listed); actives 0.084% (n = 360,000); in the data active = activation above about 40%; inconclusive = between about 15% and that limit
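Agonist mode: compounds alone added to overnight-plated D2 PathHunter cells for 90 min at 37 C, with 57 uM final dopamine (EC100) defining full response. Beta-arrestin recruitment detected by chemiluminescent reagent, read after 1 h at ambient temperature.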
D3 arrestin ag – activates human D3 dopamine receptor beta-arrestin recruitment; DiscoveRx D3 beta-arrestin cells, luminescence, 90 min; Potency, µM (series often up to 76.9 µM), actives largely listed as activators; actives 4% (n = 2,300); shares compounds with D2 ag-1; note: nearly all actives have a fitted effect of over 70% in size
Target sequence (P35462 whole entry, looked up): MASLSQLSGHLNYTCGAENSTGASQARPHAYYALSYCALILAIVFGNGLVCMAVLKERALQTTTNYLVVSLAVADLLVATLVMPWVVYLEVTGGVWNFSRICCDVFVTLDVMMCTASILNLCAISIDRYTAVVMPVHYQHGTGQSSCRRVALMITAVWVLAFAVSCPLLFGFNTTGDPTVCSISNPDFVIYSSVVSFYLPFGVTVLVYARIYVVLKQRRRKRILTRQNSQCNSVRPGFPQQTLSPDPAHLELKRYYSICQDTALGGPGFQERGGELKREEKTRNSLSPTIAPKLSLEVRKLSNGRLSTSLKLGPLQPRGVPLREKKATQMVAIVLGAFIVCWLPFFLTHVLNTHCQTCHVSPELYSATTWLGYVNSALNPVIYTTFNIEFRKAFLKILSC
D2 ag-3 – activates human D2 dopamine receptor in D3 counterscreen | actives 5.9% (n = 2,300) | shares compounds with D2 ag-1 | Potency, µM (doses to about 76.9 µM), usual class: activators | DiscoveRx PathHunter D2 beta-arrestin, luminescence, 90 min; response scale: percent relative to full dopamine signal; note: nearly all actives have a fitted effect of over 70% in size
Each line names hits and unclear results; the compound was inactive in the other large screens (follow-up assays come after a bar, where shown). Unless noted, calls come from the whole dose curve; as a rule, active = well fitted activation curve with a large enough effect; inconclusive = small, poorly fitted or top-dose-only effect; inactive = flat fitted curve, though single readings scatter.

C=CCNCc1cccn1-c1ccccc1	none | D3 arrestin ag inactive | D2 ag-3 inactive
CCCN1CCN(CCCNC(=O)c2ccc3c(=O)n(CCc4ccccc4)c(=O)[nH]c3c2)CC1	D2 antagonist 30.5, D2 ag-1 68.0 | D3 arrestin ag inactive | D2 ag-3 inactive
CC(=O)Nc1ccc(N/C=C/C(=O)c2ccco2)cc1	none
Cc1ccc(NC(=O)c2sc3nc4c(cc3c2N)CN(Cc2ccccc2)CC4)cc1	none (no result: D2 antagonist, D2 PAM-1, D2 ag-1, D2 ag-2)
O=[N+]([O-])c1cc([N+](=O)[O-])c2n[nH]c(-c3ccccc3)c2c1	none
CSc1nc2c(c(=O)n1C)SC(C)C2 (stereo not given)	none
COc1ccc(CN2CCN(c3ccccn3)CC2)c(OC)c1	D2 antagonist 83, D2 ag-1 84, D2 ag-2 inconclusive | D3 arrestin ag inactive | D2 ag-3 inconclusive
O=C(NCCc1ccc(Cl)cc1)C1CCN(S(=O)(=O)c2cccs2)CC1	none
CCCCOC(=O)c1ccc(NC(C)=O)cc1	none
Cc1cccc(NC(=O)c2nc[nH]c2C(=O)N(C)Cc2ccccc2)c1	none | D3 arrestin ag inactive | D2 ag-3 inactive
CC(=O)Nc1ccc(NC(=O)c2oc3ccc4c(c3c2C)C(=O)CC(C)(C)O4)cc1	none (no result: D2 antagonist, D2 PAM-1, D2 ag-2)
Clc1nnc(NN=C2CCCC2)c2ccccc12	D2 ag-1 61 | D3 arrestin ag inactive | D2 ag-3 inactive
C=CCc1cccc(C=Nc2c[nH]c(=O)[nH]c2=O)c1O	none
O=C(NCC1CCCO1)/C(=C\c1cccc([N+](=O)[O-])c1)NC(=O)c1ccccc1 (stereo not given)	none | D3 arrestin ag inactive | D2 ag-3 inactive
O=C(CCc1ccc(O)c(O)c1)NNC(=S)NCCc1ccccc1	D2 ag-1 46.4 | D3 arrestin ag inconclusive | D2 ag-3 inactive
CN(Cc1cccc(F)c1)C(=O)c1cc(S(=O)(=O)N2CCOCC2)ccc1N1CCCC1	none | D3 arrestin ag inactive | D2 ag-3 inactive
COc1ccccc1CNC(=O)C1CCC(CNS(=O)(=O)c2ccc3c(c2)CCCC(=O)N3)CC1 (stereo not given)	none (no result: D2 antagonist, D2 PAM-1, D2 ag-2)
Cc1cccc(N2CCN(C(=O)CNC(=O)C3CCCCC3)CC2)c1C	none
Nc1c(Cl)c(Cl)nc(C(=O)OCC(=O)NC2CCCCC2)c1Cl	D2 antagonist 56.6, D2 PAM-1 inconclusive, D2 ag-1 64.0, D2 ag-2 53.2 | D3 arrestin ag inactive | D2 ag-3 inconclusive
O=C(Cc1ccc(Cl)cc1)SCc1ccccc1	none | D3 arrestin ag inactive | D2 ag-3 inactive
Cn1c(=O)cc(OCC(=O)NCCCN2CCN(c3ccccc3F)CC2)c2ccccc21	D2 antagonist 78.2, D2 PAM-1 inconclusive, D2 ag-1 86.2, D2 ag-2 45.1 | D3 arrestin ag inactive | D2 ag-3 inconclusive
CCOC(=O)/C=C/[C@H]1CC(c2ccccc2)(c2ccccc2)CO1	none | D3 arrestin ag inactive | D2 ag-3 inactive
CC(CCc1ccc(O)cc1)NC1C2CC3CC(C2)CC1C3 (stereo not given)	D2 antagonist 71, D2 ag-1 38 | D3 arrestin ag inactive | D2 ag-3 inactive
CCOC(=O)c1c(C)[nH]c(CCC(=O)Nc2ccc(Cl)cc2C)c1C	none (no result: D2 antagonist, D2 PAM-1, D2 ag-2)
CCOC(=O)C1CCN(CC(=O)Nc2c(C(=O)OC)[nH]c3cccc(C)c23)CC1	none | D3 arrestin ag inactive | D2 ag-3 inactive
COc1ccc(NC(=O)CSc2ccc3nnc(CCNC(=O)c4ccccc4)n3n2)cc1	none | D3 arrestin ag inactive | D2 ag-3 inactive
O=C(NCCN1CCN(c2ccccc2)CC1)C1CCN(S(=O)(=O)c2cccs2)CC1	D2 ag-2 inconclusive (no result: D2 antagonist, D2 ag-1, D2 PAM-2) | D3 arrestin ag inconclusive | D2 ag-3 inconclusive
Clc1ccccc1CN1CCN(c2ncccn2)CC1	D2 antagonist 76, D2 PAM-1 59, D2 ag-1 80, D2 ag-2 70 | D3 arrestin ag inactive | D2 ag-3 20µM
O=C(CCN1CCN(c2ccccc2)CC1)Nc1cccc(Br)c1	D2 antagonist 75.2, D2 ag-1 59.8 | D3 arrestin ag inactive | D2 ag-3 inactive
COc1ccc2nc3ccccc3nc2c1NC(=O)c1ccc(Cl)cc1Cl	none | D3 arrestin ag inactive | D2 ag-3 inactive
O=C(CN1C(=O)c2cccnc2Oc2ccc(Cl)cc21)Nc1cccc(C(F)(F)F)c1	none (no result: D2 antagonist, D2 PAM-1, D2 ag-2)
O=C(NCc1ccncc1)c1cccc(S(=O)(=O)Nc2ccc(F)cc2)c1	none | D3 arrestin ag inactive | D2 ag-3 inactive
C/C(=N\NC(=O)c1c[nH]c2ccccc12)c1ccc(C)s1	none
CCOC(=O)Cn1nnnc1CN(Cc1ccc(OC)cc1)Cc1cc2cc(CC)ccc2[nH]c1=O	none | D3 arrestin ag inactive | D2 ag-3 inactive
COc1ccc(-c2nn(C)c3sc(C(=O)Nc4cccc(F)c4)cc23)cc1OC	none (no result: D2 antagonist, D2 PAM-1, D2 ag-1, D2 ag-2)
Cc1coc2c(C)c3oc(=O)c(CCC(=O)NCCCN4CCOCC4)c(C)c3cc12	none
Fc1cc(F)cc(Nc2nc(Cl)nc(NC3CCCC3)n2)c1	none (no result: D2 PAM-1, D2 ag-2) | D3 arrestin ag inactive | D2 ag-3 inactive
CC(OC(=O)c1nc(Cl)ccc1Cl)C(=O)NC1CCCCC1C (stereo not given)	none | D3 arrestin ag inactive | D2 ag-3 inactive
CC(=O)NCCNC(=O)c1ccc2c(=O)n(CCc3ccccc3)c(=O)[nH]c2c1	none (no result: D2 antagonist, D2 PAM-1, D2 ag-1, D2 ag-2)
COc1ccc(Nc2nc3ccccc3c3nnc(C)n23)cc1Cl	none (no result: D2 antagonist, D2 PAM-1, D2 ag-2)
COc1ccccc1CNS(=O)(=O)c1cc2c3c(c1)CCN3C(=O)CC2	D2 antagonist 74.8, D2 PAM-1 inconclusive | D3 arrestin ag inactive | D2 ag-3 inactive
O=C(NCC(c1ccco1)N1CCN(c2ccccc2F)CC1)C1CCCCC1 (stereo not given)	D2 antagonist 59.2, D2 ag-1 76.8, D2 ag-2 inconclusive | D3 arrestin ag inconclusive | D2 ag-3 inconclusive
COc1cc(NC(=O)CN2C(=O)C(c3ccc(C)cc3)=NC23CCCCC3)cc(OC)c1	none (no result: D2 antagonist, D2 PAM-1, D2 ag-2)
Cc1ccn2c(=O)c(C(=O)NCCc3ccccc3)c(O)nc2c1	none (no result: D2 antagonist, D2 PAM-1, D2 ag-2)
Cc1cccc(C(=O)NC(=S)NNC(=O)c2cccs2)c1	none
CCc1ccc(NC(=O)N2CC(C)Oc3ccc(C)cc32)cc1 (stereo not given)	none (no result: D2 antagonist, D2 PAM-1, D2 ag-2)
CCOC(=O)C1CCCN(CCC(=O)Nc2c(C(=O)OC)[nH]c3cc(OC)ccc23)C1 (stereo not given)	none
CC1CN(C(=O)c2ccc(NS(=O)(=O)c3cccc(Cl)c3)cc2)CC(C)O1 (stereo not given)	none | D3 arrestin ag inactive | D2 ag-3 inactive
CCCCN1CC(=O)N2[C@H]3c4ccc(OC)cc4OC[C@@H]3[C@H](C(=O)OCC)[C@]2(C)C1=O	none | D3 arrestin ag inactive | D2 ag-3 inactive
